An excerpt weighted towards active compounds, which were near 5% of everything screened.
SENP6 block: SENP6 protease inhibition; Q9GZR1; Recombinant SENP6 catalytic domain, aminoluciferin luminescence; inhibition, % at 10 µM; actives 1.8% (n = 330,000);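 active = inhibition above about 50% at the single tested dose, limit read from the data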;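 note: plate controls were DMSO wells with enzyme for no effect and DMSO wells lacking enzyme for full effect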
SENP8 block-1: inhibitors of human SENP8 protease. recombinant SENP8, Nedd8 substrate fluorescence. inhibition, % at 20 µM. actives 0.64% (n = 360,000). AID 602440; in the data active = inhibition mostly above about 40%, no sharp cut-off; inactive = mostly below about 27%
AHR act: activates the human aryl hydrocarbon receptor; AHR-responsive luciferase reporter cells, luminescence; activation, % at 5 µM; actives 2.5% (n = 320,000); in the data active = activation above about 47%;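 note: 0% = vehicle wells and 100% = reference agonist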
SENP8 block-2: SENP8 protease inhibition | Q96LD8 | AID 2540 | actives 1.2% (n = 330,000) | purified SENP8, Z-RLRGG-aminoluciferin cleavage, luminescence | inhibition, % at 10 µM; in the data active = inhibition above about 50%
EBI2 antag: antagonists of human EBI2 receptor | actives 0.81% (n = 360,000) | inhibition, % at 5 µM | AID 651636 | EBI2 beta-arrestin recruitment, luminescence, 7a,25-OHC stimulated | P32249; in the data active = inhibition above about 38%;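 note: enzyme fragment complementation signal reports receptor beta-arrestin coupling in cells; 0% = agonist plus DMSO wells and 100% = wells without agonist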
Target sequence (P32249 whole entry, looked up, the tested form may be a part): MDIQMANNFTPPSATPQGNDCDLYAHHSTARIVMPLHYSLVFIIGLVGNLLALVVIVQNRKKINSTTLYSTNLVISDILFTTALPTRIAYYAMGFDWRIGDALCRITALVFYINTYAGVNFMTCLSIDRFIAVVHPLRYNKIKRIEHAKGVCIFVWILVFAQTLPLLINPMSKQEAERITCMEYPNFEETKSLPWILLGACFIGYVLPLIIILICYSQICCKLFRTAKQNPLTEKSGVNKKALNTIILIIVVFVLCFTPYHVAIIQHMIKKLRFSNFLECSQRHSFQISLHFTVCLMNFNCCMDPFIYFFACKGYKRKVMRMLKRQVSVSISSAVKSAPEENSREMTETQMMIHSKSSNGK
SENP7 inh: blocks the human protease SENP7; recombinant SENP7, Z-RLRGG-aminoluciferin luminescence, 40 min; inhibition, % at 5 µM; actives 1.5% (n = 330,000); AID 434973;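 active = inhibition above about 50% at the single test dose, limit read from the data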;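 note: plate controls were DMSO with enzyme for no effect and no enzyme buffer wells for full effect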
EBI2 antag conf: confirmation of human EBI2 receptor antagonists. shares compounds with EBI2 antag. EBI2 beta-arrestin luminescence, 7a,25-OHC antagonism. inhibition, % at 5 µM. actives 29% (n = 2,400);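 active = inhibition of at least 50%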
EBI2 agonist: activates EBI2, counter-screen for EBI2 antagonists; shares compounds with EBI2 antag; EBI2-expressing cells, agonist mode, luminescence, 60 min; 0% vehicle, 100% 7α,25-dihydroxycholesterol control; activation, % at 5 µM; 2,400 tested, under 10 active; AID 652000;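 active = activation of at least 50%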
bGal cs: counter-screen for EBI2 antagonists: E. coli beta-galactosidase inhibition. actives 1% (n = 2,400). shares compounds with EBI2 antag. purified beta-galactosidase, luminescent Galacton Star, 15 min. inhibition, % at 5 µM;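 active = replicate-average signal at least 3 plate SD below neutral wells, shown as high inhibition, flagging enzyme-inhibiting false positives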;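 note: 0% = DMSO wells with enzyme and 100% = wells lacking enzyme; higher means stronger loss of beta-gal luminescence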
* hit, by the source's call; i = inactive; / = no result given.

SMILES	SENP6 block	SENP8 block-1	AHR act	SENP8 block-2	EBI2 antag	SENP7 inh	EBI2 antag conf	EBI2 agonist	bGal cs
Cc1cc(-n2cnnn2)ccc1C(C)C	-5	3	2	2	4	1	/	/	/
O=C(/C=C/c1ccc(OCc2ccccc2)c(OCc2ccccc2)c1)c1cccnc1	-10	-93	12	11	46*	7	31	0	6
O=C(Nc1nnc([C@@H]2C[C@H](O)[C@@H](CO)O2)s1)Nc1ccc(F)cc1F	/	4	/	/	-12	/	/	/	/
COc1ccc(/C=C2/SC(=S)N(n3c(C)ccc3C)C2=O)cc1	1	31	-1	4	24	-8	/	/	/
N#Cc1cc2c(nc1SCC(=O)Nc1nccs1)CCCCC2	0	-138	-9	2	7	3	/	/	/
CN1CCN(C(=O)c2cccc(-c3cc(O)c4ncccc4c3)c2)CC1	-5	10	0	6	-11	-4	/	/	/
C/C(=N\Nc1ncnc2sc(C)c(C)c12)c1ccccn1	-8	16	30	-5	55*	-7	53*	-2	-5
CCn1c(/C=C/c2ccccc2[N+](=O)[O-])nc2ccccc2c1=O	-17	12	9	1	-2	3	/	/	/
Cc1cccc(-c2nc3ccccc3c3nncn23)c1	-2	14	22	-11	-9	-9	/	/	/
C(COC1CC2CC1C1C2CC2OC21)OC1CC2CC1C1C2CC2OC21 (stereo unspecified)	/	10	/	/	2	/	/	/	/
CSc1ccc(CN(C)C(=O)c2cccc(S(=O)(=O)N3CCN(Cc4ccccc4)CC3)c2)cc1	-3	10	-1	13	37	2	/	/	/
CC1=C(C(=O)N(C)C)CC(CC(=O)NCCCN(C)C)C(=O)N1CCC1=CCCCC1 (stereo unspecified)	/	5	/	/	-8	/	/	/	/
CCOc1ccc(S(=O)(=O)N2CCN(C(=O)COc3ccc(Br)cc3)CC2)cc1	2	21	-1	-3	88*	3	81*	1	2
S=c1[nH]nc(-c2cc(-c3ccccc3)n[nH]2)n1/N=C/c1c(Cl)cccc1Cl	-95	10	20	3	44*	-8	65*	-1	0
O=C1c2ccccc2C(=O)N1CCCCn1c(=O)oc2ccccc21	-2	20	-1	0	5	8	/	/	/
CCOc1ccc(C(=O)N2CCCN(C(=O)c3ccc(OCC)cc3)CC2)cc1	-2	3	-4	0	45*	2	39	4	1
COc1cc(/C=C/C(=O)N2CCN(C(=O)/C=C/c3cc(OC)c(OC)c(OC)c3)CC2)cc(OC)c1OC	-13	-176	3	-10	46*	2	20	-1	-21
CN(C)CC(=O)N[C@@H]1CC[C@@H](CCNS(=O)(=O)c2ccccc2)O[C@@H]1CO	/	13	/	/	-5	/	/	/	/
COc1cc2c(cc1OC)C(CNC(=O)C=Cc1cc(OC)c(OC)c(OC)c1)C2 (stereo unspecified)	/	-100	/	/	50*	/	32	1	4
COc1ccccc1N1CCN(CC(=O)c2c(C)[nH]c3cc(C)ccc23)CC1	-10	18	16	-8	40*	10	14	0	-10
COc1ccc(/C=C/C(=O)Nc2ccc(-n3nncc3-c3ccccc3)cc2)cc1OC	-8	-258	3	9	61*	7	21	-1	-9
COc1ccc(-c2cn[nH]c2C)cc1	-7	10	2	-1	-12	1	/	/	/
Cc1ccccc1NC(=O)Cc1nc(COC(=O)CSc2ccccc2)cs1	-20	0	0	-9	13	15	/	/	/
O=C(COc1ccccc1)N1CCN(S(=O)(=O)c2ccc(Cl)cc2)CC1	3	7	-4	-9	49*	-4	35	-1	-4

Source: PubChem BioAssay (several laboratories)
